Reference: PubChem BioAssay
Activity calls are given as the source filed them.

Tests used:
[1] = A549 cell viability effects, profiling panel, calcein-AM fluorescence, 48 h, basal (AID 1162); conditions: higher = more signal
[2] = adipocyte viability effects, profiling panel, cell-based, 3T3-L1 adipocytes, calcein-AM fluorescence, 48 h, basal (AID 1163); conditions: 3T3-L1 adipocytes viability, higher = more signal
[3] = HepG2 cell viability effects, profiling panel, calcein-AM fluorescence, 48 h, basal (AID 1164); conditions: higher = more signal
[4] = MM1S cell viability effects, profiling panel, calcein-AM fluorescence, 48 h, basal (AID 1165); conditions: higher = more signal;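 further: viability of MM1S multiple myeloma cells under basal unstimulated conditions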
[5] = basal RPMI8226 viability, no added stimulus, profiling panel, cell-based, calcein-AM fluorescence, 48 h, PK04 Diversity Set (AID 1166); conditions: RPMI8226 myeloma viability, higher = more signal;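 further: cells grown under basal conditions without added stimulus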
[6] = basal HepG2 mitochondrial membrane potential changes, profiling panel, cell-based, JC-1 fluorescence, 24 h, 100 nL compound (AID 1167); conditions: higher = more signal
[7] = basal 3T3-L1 adipocyte mitochondrial potential changes, profiling panel, cell-based, JC-1 fluorescence, 3T3-L1 adipocytes, 24 h, 100 nL compound (AID 1168); conditions: JC-1 mitochondrial fluorescence, higher = more signal, called active from +8 up or from −8 down
[8] = basal RPMI8226 mitochondrial membrane potential changes, profiling panel, cell-based, JC-1 fluorescence, 24 h, 100 nL compound (AID 1169); conditions: RPMI8226 myeloma, JC-1 mitochondrial potential fluorescence, higher = more signal
[9] = basal MM1S mitochondrial membrane potential changes, profiling panel, cell-based, JC-1 fluorescence, 24 h, 100 nL compound (AID 1170); conditions: higher = more signal
[10] = A549 lung cancer cell viability effects, profiling panel, resazurin fluorescence, 24 h, PK04 Diversity Set (AID 1171); conditions: higher = more signal, called active from +8 up or from −8 down
Further: test concentration not given here.

Row | Structure (SMILES) | z-score [1] | z-score [2] | z-score [3] | z-score [4] | z-score [5] | z-score [6] | z-score [7] | z-score [8] | z-score [9] | z-score [10]
1 | O=C1C2C=CC(C(O)c3ccco3)N(Nc3ccccc3F)C2C(=O)N1c1ccccc1 (stereo not given) | -0.356 | -0.912 | -0.0718 | -0.142 | 0.243 | -1.27 | -0.346 (inactive) | -0.201 | 0.128 | 0.279 (inactive)
2 | CC(CO)N1C(=O)[C@@H]2[C@H]3C(=O)OCC=C[C@H]3OC23C=CCN(Cn2nnc4ccccc42)C(=O)[C@@H]13 (stereo not given in full) | -0.671 | -0.948 | -0.907 | 0.07 | -0.637 | -1.23 | -0.529 (inactive) | 0.241 | -0.226 | -0.382 (inactive)
3 | CCOC(=O)C[C@H]1[C@H](OC(=O)c2cc3ccccc3oc2=O)[C@@H](NC(=O)c2ccc3ccccc3n2)c2cc(OCCCO)ccc2N1C(=O)Cc1ccc(OC)cc1 | 0.308 | 0.499 | -0.355 | 0.765 | -0.946 | 0.492 | -0.362 (inactive) | 0.498 | -0.423 | 0.711 (inactive)
4 | COc1cc(C(O)C2C=CC3C(=O)N(C)C(=O)C3N2Nc2ccccc2)cc(OC)c1OC (stereo not given) | 0.212 | 0.555 | -0.0987 | 0.0355 | 0.438 | -0.349 | -0.604 (inactive) | 0.221 | -0.471 | 0.144 (inactive)
5 | NCCCCCCNC(=O)[C@@H]1C[C@@H]2C(=O)N[C@@H](CCCCN)C(=O)N2[C@@H]1c1ccc(O)cc1 | -0.551 | 0.207 | -0.99 | -1.25 | -0.0734 | -1.31 | 0.535 (inactive) | -0.0408 | -0.276 | -0.71 (inactive)
6 | CC[C@@H]1O[Si](C(C)C)(C(C)C)c2c1cc(-c1cc(C)c(OC)c(C)c1)nc2-c1ccc(Oc2ccccc2)cc1 | -0.472 | -0.25 | -0.601 | 0.287 | -0.388 | -0.557 | 0.202 (inactive) | 0.756 | 0.207 | 1.69 (inactive)
7 | CCN(CC)c1ccc(N2CC=CC34O[C@@H]5/C=C\CCCOC(=O)C5[C@H]3C(=O)N(C(C)CO)[C@@H]4C2=O)cc1 (stereo not given in full) | 0.838 | -0.536 | 1.43 | 1.67 | 0.403 | 0.8 | 0.744 (inactive) | -0.441 | 0.135 | 0.0032 (inactive)
8 | COC(=O)C1=CC(CCCO)=CC(c2cccs2)N(C)C=C1C(=O)OC (stereo not given) | -0.253 | 0.483 | -0.818 | 0.347 | 0.959 | -0.386 | -0.195 (inactive) | -0.294 | 0.549 | -0.28 (inactive)
9 | COC(=O)[C@@]1(Cc2ccc(F)cc2)[C@H]2c3cc(C(=O)N(C)C)n(Cc4ccc(OC(F)(F)F)cc4)c3C[C@H]2CN1C(=O)c1ccccc1 | -0.524 | -0.859 | -0.51 | -0.225 | 0.218 | -0.0759 | -0.392 (inactive) | -0.0137 | -0.276 | -0.914 (inactive)
10 | C=CC[C@@H](OC(=O)Nc1ccc(OC)cc1)c1ccc(O)c(F)c1 | -1.78 | 0.379 | -2.39 | -2.15 | -2.51 | -3.67 | -1.37 (inactive) | 0.122 | -1.07 | -0.747 (inactive)
11 | COc1cc(NN2C(C(O)c3ccco3)C=CC3C(=O)N(C)C(=O)C32)cc(OC)c1OC (stereo not given) | -1.2 | -0.615 | -0.827 | 0.032 | 0.134 | -1.01 | -0.892 (inactive) | -0.573 | 0.314 | -1.41 (inactive)
12 | CCCCCN1CC=CC23O[C@@H]4/C=C\CCCOC(=O)C4[C@H]2C(=O)N(C(C)CO)[C@@H]3C1=O (stereo not given in full) | 0.327 | -0.0628 | -0.0728 | 1.16 | 0.15 | 0.37 | 0.0667 (inactive) | 1.08 | -1.13 | 0.423 (inactive)
13 | COc1ccc([Si](C)(C)[C@@H]2[C@@H](CCO)O[C@]3(C(=O)N(Cc4ccccc4)c4ccc(N5C(=O)c6cccc7cccc5c67)cc43)[C@H]2C)cc1 | -0.768 | -0.384 | -0.916 | -0.61 | -2.73 | -0.555 | 0.943 (inactive) | -0.751 | -1.3 | -0.149 (inactive)
14 | CCCCCN1CC=CC23O[C@@H]4/C=C\CCC(C)OC(=O)C4[C@H]2C(=O)N(C(CO)C(C)C)[C@@H]3C1=O (stereo not given in full) | -0.588 | 0.214 | -0.272 | 1.82 | 0.216 | -0.224 | -0.0517 (inactive) | 0.699 | -0.577 | 0.829 (inactive)
15 | COc1cc(NN2C(C(O)c3ccc(N(C)C)cc3)C=CC3C(=O)N(c4ccccc4)C(=O)C32)cc(OC)c1OC (stereo not given) | -0.0098 | 0.808 | 0.181 | -0.0191 | -0.889 | -0.112 | -0.783 (inactive) | 0.134 | -0.0117 | -0.815 (inactive)
16 | CC(C)[Si](C#C[Si](C(C)C)(C(C)C)C(C)C)(O[C@H](c1ccccc1)c1cn(Cc2ccccc2)nn1)C(C)C | -0.491 | -0.224 | 0.732 | 1.01 | 0.798 | 1.63 | -0.703 (inactive) | 0.294 | -0.888 | 1.77 (inactive)

Row | Structure (SMILES) | z-score [1] | z-score [2] | z-score [3] | z-score [4] | z-score [5] | z-score [6] | z-score [7] | z-score [8] | z-score [9] | z-score [10]
17 | O=C(O)[C@@H]1[C@@H]2C(=O)N(c3ccccc3)C(=O)[C@@H]2C[C@@H]1Sc1ccccc1 | -0.653 | -0.832 | -1.32 | -0.939 | -0.616 | -0.829 | -0.867 (inactive) | 0.718 | -0.773 | 0.0964 (inactive)
18 | CCCNC(=O)[C@@]1(Sc2ccc(C)cc2)CC(=O)N(C2Cc3ccccc3C2)[C@@H]1c1ccc(CO)cc1I | 0.877 | 0.331 | 0.544 | -1.54 | -1.85 | -0.574 | -0.0979 (inactive) | -0.778 | -0.987 | 0.309 (inactive)
19 | [N-]=[N+]=Nc1ccccc1C[C@]1(C(=O)N2CCOCC2)COC(c2ccc(OCCCO)cc2)=N1 | 0.462 | 1.31 | -0.603 | -1.43 | -0.314 | 0.943 | -0.491 (inactive) | -0.571 | 0.615 | 1.63 (inactive)
20 | CCOC(=O)C[C@H]1[C@H](OC(=O)Cc2ccc3c(c2)OCO3)[C@@H](NC(=O)c2ccc3ccccc3n2)c2cc(OCCCO)ccc2N1C(=O)c1ccccc1 | 0.776 | 0.288 | 0.731 | 0.26 | -1.09 | 2.52 | 0.0925 (inactive) | -0.169 | -1.07 | 0.231 (inactive)
21 | CCOC(=O)C[C@H]1[C@H](OC(=O)c2ccc(C(=O)c3ccccc3)cc2)[C@@H](NC(=O)c2ccc3ccccc3n2)c2cc(OCCCO)ccc2N1C(=O)Cc1ccc(OC)cc1 | 0.822 | 0.418 | 0.113 | 0.37 | 0.0914 | 0.546 | 0.295 (inactive) | -0.181 | -0.14 | 0.0291 (inactive)
22 | COCCOC(=O)N1C(=O)[C@@]2(c3ccccc31)[C@H](c1ccc(O)cc1)N1[C@H](c3ccccc3)[C@H](c3ccccc3)OC(=O)[C@H]1[C@@H]2C(=O)N1CCN(c2ncccn2)CC1 | -0.402 | 1.26 | -0.611 | -0.62 | -0.42 | -0.238 | -0.685 (inactive) | 0.199 | 0.0293 | 0.233 (inactive)
23 | COc1ccc([Si](C)(C)[C@H]2[C@H](CC(=O)N(CCO)Cc3ccccc3)O[C@@]3(C(=O)N(C)c4c(Br)cc(C)cc43)[C@@H]2C)cc1 | -3.51 | -0.346 | -4.11 | -2.75 | -4.66 | -2.26 | 0.0268 (inactive) | -1.07 | -2.16 | -1.02 (inactive)
24 | CCOC(=O)C[C@H]1[C@H](OC(=O)Cc2ccc3c(c2)OCO3)[C@@H](NC(=O)c2ccc3ccccc3n2)c2cc(OCCCO)ccc2N1C(=O)c1ccc2ccccc2n1 | 5.35 | 1.03 | 1.83 | -1.01 | 0.121 | 2.81 | 0.413 (inactive) | 0.362 | 0.981 | -0.387 (inactive)
25 | Cc1ccccc1C(O)C1C=CC2C(=O)NC(=O)C2N1Nc1ccccn1 (stereo not given) | -0.251 | -1.09 | -0.823 | -0.0706 | -0.729 | -0.831 | -0.654 (inactive) | 0.551 | 0.365 | -1.02 (inactive)
26 | CCCCC(O)C1C=CC2C(=O)N(C)C(=O)C2N1N(c1ccccc1)c1ccccc1 (stereo not given) | -0.646 | -1.68 | 0.821 | -0.769 | -0.938 | -1.19 | -1.3 (inactive) | -0.198 | -0.497 | -0.7 (inactive)
27 | CCCCNC(=O)c1ccc(C#CC(C)(C)C)c(OC(C)=O)c1 | 0.3 | 1.75 | -0.835 | 0.13 | -1.37 | -0.75 | -0.103 (inactive) | -0.284 | -0.221 | -0.654 (inactive)
28 | Cc1ccc(S[C@]2(C(=O)NC(C)C)CC(=O)N(Cc3cc(C(F)(F)F)cc(C(F)(F)F)c3)[C@@H]2c2ccc(CO)cc2)cc1 | 0.15 | -0.312 | -0.286 | 0.395 | 0.392 | -0.387 | -0.5 (inactive) | -0.555 | -0.129 | 0.271 (inactive)
29 | [N-]=[N+]=Nc1ccccc1C[C@@]1(C(=O)NCCN2CCOCC2)N=C(c2ccc(OCCCO)cc2)O[C@@H]1c1ccccc1N=[N+]=[N-] | -1.96 | 0.205 | -2.04 | -2.94 | -3.31 | -0.112 | -0.29 (inactive) | -1.26 | -1.27 | -1 (inactive)
30 | C=CCNC(=O)[C@@H]1[C@H]2C(=O)O[C@H](c3ccccc3)[C@H](c3ccccc3)N2[C@H](c2ccccc2OCCO)[C@@]12C(=O)Nc1ccc(C#CCCO)cc12 | -0.368 | 0.953 | 0.151 | -0.66 | -0.485 | -0.699 | 0.959 (inactive) | -0.435 | -0.608 | 0.322 (inactive)
31 | COCCOC(=O)N1C(=O)[C@@]2(c3cc(C#CC4=CCCCC4)ccc31)[C@H](c1ccccc1OCCO)N1[C@H](c3ccccc3)[C@H](c3ccccc3)OC(=O)[C@H]1[C@@H]2C(=O)N1CCN(c2ncccn2)CC1 | -1.17 | 0.956 | 0.195 | -0.118 | -1.92 | 0.259 | 2.14 (inactive) | -0.423 | -1.19 | 0.753 (inactive)
32 | CCOc1cc(C(O)C2C=CC3C(=O)NC(=O)C3N2Nc2ccc(Cl)cc2Cl)ccc1O (stereo not given) | -1.33 | -0.337 | -0.672 | -0.433 | -0.236 | -1.19 | -1.05 (inactive) | -0.76 | 0.172 | -0.873 (inactive)
